Values joined by “and” are separate entries in the source; they are usually repeats but may differ in a detail not shown here. Identical values can stand only once. Records with an inconclusive call do not appear. A call without a number means that no potency is given here. Where a structure was tested more than once in an assay, its records may differ in their call. Active and inactive are the calls of the source. Unless noted, the call rests on the fitted dose curve; in most records, active means well fitted curve in the direction sought with a large enough effect in the repeat runs; inconclusive means weak or mixed curves; inactive means no such curve, though single readings can be large; an effect the other way counts as inactive or inconclusive.
Tests used:
[1] = qHTS assay to identify aromatase inhibitors - cell viability counter screen (AID 743084);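 further: cells stimulated with testosterone during compound exposure; nearly all actives have a fitted effect of over 55% in size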
[2] = molecular target: Aryl hydrocarbon receptor (Homo sapiens) (UniProt P35869); assay: qHTS assay to identify small molecule that activate the aryl hydrocarbon receptor (AhR) signaling pathway (AID 743085); further: nearly all actives have a fitted effect of over 15% in size; further: potency means the concentration at half of the fitted maximal effect;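 on activation: HG2L7.5c1 human HepG2 liver cells with stably integrated DRE-driven firefly reporter; series mostly up to about 70 µM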
Method in brief: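 Compounds were tested in HepG2 hepatocellular carcinoma cells harbouring a stably integrated luciferase gene under control of 20 DREs. Increased reporter signal after 24 h treatment at 37C was taken as AhR activation.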

[3] = qHTS assay to identify small molecule that activate the aryl hydrocarbon receptor (AhR) signaling pathway - cell viability counter screen (AID 743086);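 further: HepG2 liver cells carrying the AhR DRE luciferase reporter; series mostly up to about 70 µM; nearly all actives have a fitted effect of over 45% in size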
Method in brief: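 Cytotoxicity counter screen: CellTiter-Fluor signal (30 min, 37 C) in 4000 HepG2 cells/well carrying the DRE-luciferase reporter, following 24 h compound exposure at 37 C.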

[4] = molecular target: Peroxisome proliferator-activated receptor gamma (Homo sapiens) (UniProt P37231); assay: qHTS assay to identify small molecule agonists of the peroxisome proliferator-activated receptor gamma (PPARg) signaling pathway (AID 743094; active means well fitted activation curve with a large enough effect in the signal ratio in the repeat runs, not every such curve was filed as active; the % refers to the signal ratio)
Method in brief: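 Beta-lactamase FRET fluorescence was the read-out after a 1 h room-temperature substrate step, following 17 h compound treatment at 37C of HEK293H cells expressing a UAS-driven bla reporter responsive to PPARg.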

[5] = molecular target: Peroxisome proliferator-activated receptor gamma (Homo sapiens) (UniProt P37231); assay: qHTS assay to identify small molecule antagonists of the peroxisome proliferator-activated receptor gamma (PPARg) signaling pathway (AID 743191; calls by dose curve; further: series mostly up to about 63 µM; nearly all actives have a fitted effect of over 30% in size)
Method in brief: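 Beta-lactamase reporter under UAS control in HEK293H PPARg-bla cells; compound treatment 17 h at 37C. Read-out: fluorescence intensity after 1 h room-temperature incubation with LiveBLAzer B/G FRET substrate.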

[6] = qHTS assay to identify small molecule antagonists of the peroxisome proliferator-activated receptor gamma (PPARg) signaling pathway - cell viability counter screen (AID 743194); conditions: Potency: co-treated with 50 nM rosiglitazone; further: nearly all actives have a fitted effect of over 55% in size
Method in brief: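 Viability was measured as CellTiter-Glo luminescence in GeneBLAzer PPARg UAS-bla HEK293H cells. These cells had been exposed 17 h at 37 C to compounds together with rosiglitazone at 50 nM final, with the beta-lactamase readout taken in the same wells.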

[7] = qHTS assay for small molecule agonists of the antioxidant response element (ARE) signaling pathway (AID 743202; active means well fitted activation curve with a large enough effect in the signal ratio in the repeat runs, not every such curve was filed as active; the % refers to the signal ratio; further: potency means the concentration at half of the fitted maximal effect)
Method in brief: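 An ARE-responsive beta-lactamase gene stably integrated in HepG2 cells serves as reporter. After 5 h plating and 16 h compound incubation at 37 C, fluorescence of the B/G FRET substrate was measured.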

[8] = qHTS assay for small molecule activators of the heat shock response signaling pathway - cell viability counter screen (AID 743209); further: nearly all actives have a fitted effect of over 50% in size
Method in brief: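 Luminescence from CellTiter-Glo, added after the beta-lactamase FRET read, gave the viability signal. Cells were HSE-bla HeLa treated with DMSO-dissolved compounds for 5 h at 37 C following overnight plating.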

[9] = qHTS assay for small molecule activators of the heat shock response signaling pathway (AID 743210; active means well fitted activation curve with a large enough effect in the signal ratio in the repeat runs, with a control signal flat, not every such curve was filed as active; the % refers to the signal ratio;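 further: HeLa cells with beta-lactamase reporter driven by heat shock elements; series mostly up to about 63 µM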)
Method in brief: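 In HSE-bla HeLa cells, 5 h compound incubation (37 C) precedes addition of LiveBLAzer B/G substrate; after 2.5 h at room temperature, fluorescence intensity indicates reporter induction.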

[10] = qHTS assay to identify small molecule agonists of the peroxisome proliferator-activated receptor delta (PPARd) signaling pathway - cell viability counter screen (AID 743211); further: nearly all actives have a fitted effect of over 55% in size
Method in brief: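 Counter screen for cytotoxicity run in parallel with the PPARd reporter screen. Beta-lactamase reporter HEK293H cells exposed to compounds 17 h; ATP-based CellTiter-Glo luminescence quantified viability.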

[11] = molecular target: Peroxisome proliferator-activated receptor delta (Homo sapiens) (UniProt Q03181); assay: qHTS assay to identify small molecule agonists of the peroxisome proliferator-activated receptor delta (PPARd) signaling pathway (AID 743212; calls by dose curve)
Method in brief: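 HEK293H UAS-bla reporter cells, human PPARd system; compounds delivered in DMSO after 5 h plating, then at 37 C. Beta-lactamase FRET read, 2 h RT substrate step.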

[12] = molecular target: Peroxisome proliferator-activated receptor delta (Homo sapiens) (UniProt Q03181); assay: qHTS assay to identify small molecule antagonists of the peroxisome proliferator-activated receptor delta (PPARd) signaling pathway (AID 743215; active means well fitted inhibition curve with a large enough effect in the signal ratio in the repeat runs, not every such curve was filed as active; the % refers to the signal ratio;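 further: cells stimulated with agonist L165041 at 300 nM final during compound exposure; series mostly up to about 62 µM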)
Method in brief: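 Read-out is beta-lactamase FRET fluorescence, measured 2 h after substrate addition at room temperature. Beforehand, UAS-bla HEK293H cells carrying the PPARd reporter were exposed to compounds with L165041 at 300 nM final for 17 h at 37 C.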

[13] = qHTS assay to identify small molecule agonists of the farnesoid-X-receptor (FXR) signaling pathway - cell viability counter screen (AID 743218); further: nearly all actives have a fitted effect of over 45% in size
Method in brief: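 HEK 293T FXR-bla cells; 5 h pre-incubation, 16 h compound exposure at 37 C; LiveBLAzer substrate 2 h RT, then CellTiter-Glo 30 min RT, luminescence.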

[14] = qHTS assay to identify small molecule antagonists of the farnesoid-X-receptor (FXR) signaling pathway - cell viability counter screen (AID 743221; active means well fitted cell-killing curve with a large enough effect in the repeat runs, not every such curve was filed as active; further: nearly all actives have a fitted effect of over 50% in size)
Method in brief: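 Multiplexed counter screen: viability of FXR-bla HEK 293T cells under agonist stimulation by chenodeoxycholic acid (50 uM, final) and test compound for 16 h at 37 C, measured by CellTiter-Glo luminescence in the reporter wells.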

[15] = qHTS assay for small molecule agonists of the antioxidant response element (ARE) signaling pathway - cell viability counter screen (AID 743203; calls by dose curve; further: nearly all actives have a fitted effect of over 55% in size)
Method in brief: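 HepG2 cells carrying ARE-driven beta-lactamase; 2,000 cells/well; 5 hrs plating; compound pinned from DMSO; 16 hrs 37C/5% CO2; CellTiter-Glo added; 30 min RT; luminescence.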

[16] = qHTS assay to identify small molecule antagonists of the peroxisome proliferator-activated receptor delta (PPARd) signaling pathway - cell viability counter screen (AID 743213); further: nearly all actives have a fitted effect of over 50% in size
Method in brief: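 Same-well viability: cells pre-incubated 5 h, dosed with compound plus 300 nM L165041, kept 17 h at 37 C, FRET substrate 2 h RT, then CellTiter-Glo 30 min RT and luminescence.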

[17] = molecular target: Vitamin D3 receptor (Homo sapiens) (UniProt P11473); assay: qHTS assay to identify small molecule agonists of the vitamin D receptor (VDR) signaling pathway (AID 743222; calls by dose curve)
Method in brief: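 VDR-bla cells, 2,000/well; 4 h preincubation 37C; cpd (DMSO) 16 h; LiveBLAzer B/G substrate 2 h RT; fluorescence intensity read.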

[18] = molecular target: Vitamin D3 receptor (Homo sapiens) (UniProt P11473); assay: qHTS assay to identify small molecule antagonists of the vitamin D receptor (VDR) signaling pathway (AID 743223; active means well fitted inhibition curve with a large enough effect in the signal ratio in the repeat runs, not every such curve was filed as active; the % refers to the signal ratio)
Method in brief: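 Cells carrying a VDR-driven beta-lactamase reporter (VDR-bla) were co-treated with compound and 3 nM final 1alpha,25-dihydroxyvitamin D3 for 16 h at 37C; reporter activity was measured as FRET substrate fluorescence after 2 h at room temperature.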

[19] = molecular target: Bile acid receptor (Homo sapiens) (UniProt Q96RI1); assay: qHTS assay to identify small molecule antagonists of the farnesoid-X-receptor (FXR) signaling pathway (AID 743217; active means well fitted inhibition curve with a large enough effect in the signal ratio in the repeat runs, not every such curve was filed as active; the % refers to the signal ratio)
Method in brief: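 HEK 293T FXR-UAS-bla, 5000 cells/well; compound + CDCA 50 uM final; 16 h, 37 °C; B/G FRET substrate 2 h RT; fluorescence.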

[20] = molecular target: Bile acid receptor (Homo sapiens) (UniProt Q96RI1); assay: qHTS assay to identify small molecule agonists of the farnesoid-X-receptor (FXR) signaling pathway (AID 743220; active means well fitted activation curve with a large enough effect in the signal ratio in the repeat runs, not every such curve was filed as active; the % refers to the signal ratio)
Method in brief: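 Beta-lactamase reporter under UAS control in GeneBLAzer FXR HEK 293T cells (5000/well) measured with LiveBLAzer FRET substrate after 2 h at room temperature. Compound exposure lasted 16 h at 37C.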

Sequence of Vitamin D3 receptor (Homo sapiens) (P11473 whole entry, looked up): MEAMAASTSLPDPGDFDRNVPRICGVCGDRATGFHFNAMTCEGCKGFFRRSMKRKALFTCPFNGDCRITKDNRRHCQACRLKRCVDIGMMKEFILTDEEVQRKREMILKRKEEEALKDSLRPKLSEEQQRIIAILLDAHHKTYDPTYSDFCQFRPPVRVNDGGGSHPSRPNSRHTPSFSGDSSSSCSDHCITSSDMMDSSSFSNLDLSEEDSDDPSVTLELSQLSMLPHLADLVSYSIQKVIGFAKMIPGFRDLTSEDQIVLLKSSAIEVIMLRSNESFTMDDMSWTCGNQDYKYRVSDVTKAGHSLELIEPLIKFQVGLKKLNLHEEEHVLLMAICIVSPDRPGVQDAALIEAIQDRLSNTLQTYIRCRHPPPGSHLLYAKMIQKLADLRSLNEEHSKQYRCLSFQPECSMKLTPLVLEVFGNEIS
Sequence of Bile acid receptor (Homo sapiens) (Q96RI1 whole entry, looked up): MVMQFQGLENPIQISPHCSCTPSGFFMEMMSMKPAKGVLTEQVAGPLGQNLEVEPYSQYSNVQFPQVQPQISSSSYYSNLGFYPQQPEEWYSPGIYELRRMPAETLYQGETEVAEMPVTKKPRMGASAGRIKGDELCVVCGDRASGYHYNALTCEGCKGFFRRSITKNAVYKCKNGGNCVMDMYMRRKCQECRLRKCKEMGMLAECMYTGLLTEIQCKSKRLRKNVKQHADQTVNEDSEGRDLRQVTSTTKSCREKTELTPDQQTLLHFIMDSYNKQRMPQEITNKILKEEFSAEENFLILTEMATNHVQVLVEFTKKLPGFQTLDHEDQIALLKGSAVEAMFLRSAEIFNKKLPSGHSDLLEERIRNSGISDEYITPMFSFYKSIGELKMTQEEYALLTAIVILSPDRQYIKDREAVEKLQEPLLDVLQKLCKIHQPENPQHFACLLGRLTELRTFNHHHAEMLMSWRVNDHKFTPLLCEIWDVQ
Sequence of Aryl hydrocarbon receptor (Homo sapiens) (P35869 whole entry, looked up): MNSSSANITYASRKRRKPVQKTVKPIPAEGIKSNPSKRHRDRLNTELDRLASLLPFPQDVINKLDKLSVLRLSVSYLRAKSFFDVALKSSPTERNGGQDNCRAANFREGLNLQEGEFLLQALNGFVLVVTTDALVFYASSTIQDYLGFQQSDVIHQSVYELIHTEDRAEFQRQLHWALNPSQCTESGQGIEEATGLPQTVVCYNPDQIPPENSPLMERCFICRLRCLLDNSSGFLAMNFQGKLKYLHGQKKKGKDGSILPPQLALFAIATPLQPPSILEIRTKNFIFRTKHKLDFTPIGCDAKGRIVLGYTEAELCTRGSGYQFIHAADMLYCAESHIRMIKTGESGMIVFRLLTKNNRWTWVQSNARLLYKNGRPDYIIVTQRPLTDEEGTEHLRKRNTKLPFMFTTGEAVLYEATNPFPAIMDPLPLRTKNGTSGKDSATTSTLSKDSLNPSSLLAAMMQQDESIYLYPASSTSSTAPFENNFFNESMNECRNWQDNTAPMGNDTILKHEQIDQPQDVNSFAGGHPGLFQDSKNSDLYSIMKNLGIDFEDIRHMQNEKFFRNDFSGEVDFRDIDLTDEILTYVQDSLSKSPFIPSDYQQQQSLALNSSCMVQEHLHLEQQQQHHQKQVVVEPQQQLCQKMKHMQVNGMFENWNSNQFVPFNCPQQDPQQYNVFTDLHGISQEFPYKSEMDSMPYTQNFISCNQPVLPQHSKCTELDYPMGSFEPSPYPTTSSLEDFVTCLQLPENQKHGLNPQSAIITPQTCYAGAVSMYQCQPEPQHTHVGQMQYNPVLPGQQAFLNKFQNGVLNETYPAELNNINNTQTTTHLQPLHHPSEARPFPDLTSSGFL
Sequence of Peroxisome proliferator-activated receptor gamma (Homo sapiens) (P37231 whole entry, looked up): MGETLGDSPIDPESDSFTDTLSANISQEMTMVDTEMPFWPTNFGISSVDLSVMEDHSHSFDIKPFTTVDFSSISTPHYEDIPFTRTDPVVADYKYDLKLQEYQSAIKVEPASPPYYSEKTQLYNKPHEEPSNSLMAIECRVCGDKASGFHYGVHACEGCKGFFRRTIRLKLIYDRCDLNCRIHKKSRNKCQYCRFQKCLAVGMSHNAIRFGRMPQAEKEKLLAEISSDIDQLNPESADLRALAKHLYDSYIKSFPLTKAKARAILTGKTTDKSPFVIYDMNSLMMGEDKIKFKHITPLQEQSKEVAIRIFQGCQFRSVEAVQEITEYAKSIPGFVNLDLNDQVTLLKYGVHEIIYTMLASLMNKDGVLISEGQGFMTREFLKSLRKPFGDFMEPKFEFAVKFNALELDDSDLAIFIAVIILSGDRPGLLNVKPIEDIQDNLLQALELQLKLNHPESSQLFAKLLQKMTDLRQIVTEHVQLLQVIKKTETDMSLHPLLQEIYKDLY
Sequence of Peroxisome proliferator-activated receptor delta (Homo sapiens) (Q03181 whole entry, looked up): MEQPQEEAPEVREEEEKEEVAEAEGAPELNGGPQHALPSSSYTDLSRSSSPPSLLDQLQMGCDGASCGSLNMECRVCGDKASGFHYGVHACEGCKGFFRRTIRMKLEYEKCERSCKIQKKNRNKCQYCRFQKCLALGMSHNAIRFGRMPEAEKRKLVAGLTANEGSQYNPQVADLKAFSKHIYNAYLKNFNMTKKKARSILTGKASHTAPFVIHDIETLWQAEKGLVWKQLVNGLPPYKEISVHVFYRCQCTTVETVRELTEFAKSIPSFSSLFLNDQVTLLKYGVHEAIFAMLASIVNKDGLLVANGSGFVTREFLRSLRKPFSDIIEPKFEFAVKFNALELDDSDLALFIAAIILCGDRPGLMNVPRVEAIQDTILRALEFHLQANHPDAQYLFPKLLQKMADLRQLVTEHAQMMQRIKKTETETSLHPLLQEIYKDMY

| SMILES | Potency [1] | Potency [2] | Potency [3] | outcome [4] | Potency [5] | Potency [6] | Potency [7] | Potency [8] | Potency [9] | Potency [10] | outcome [11] | Potency [12] | Potency [13] | Potency [14] | Potency [15] | Potency [16] | outcome [17] | outcome [18] | outcome [19] | outcome [20] |
| --- | --- | --- | --- | --- | --- | --- | --- | --- | --- | --- | --- | --- | --- | --- | --- | --- | --- | --- | --- | --- |
| Cn1c(CCCC(=O)O)nc2cc(N(CCCl)CCCl)ccc21 | inactive | inactive | inactive | inactive | inactive | inactive | inactive | inactive | inactive | inactive | inactive | inactive | inactive | inactive |  |  |  |  |  |  |
| ClCC1CO1 (stereo unspecified) | inactive | inactive | inactive | inactive | inactive | inactive | inactive |  | inactive | inactive | inactive | inactive | inactive | inactive | inactive | inactive | inactive | inactive |  |  |
| CC(C)NCC(O)c1ccc([N+](=O)[O-])cc1 (stereo unspecified) | inactive | inactive | inactive | inactive | inactive | inactive | inactive | inactive |  |  | inactive | inactive | inactive | inactive | inactive | inactive | inactive | inactive | inactive |  |
| CCC1(c2ccccc2)C(=O)N(COC)C(=O)N(COC)C1=O | inactive | inactive | inactive | inactive | inactive | inactive |  |  | inactive | inactive | inactive | inactive | inactive | inactive | inactive |  | inactive | inactive |  |  |
| CCCC(C)(COC(N)=O)COC(N)=O | inactive | inactive | inactive | inactive |  | inactive | inactive | inactive | inactive | inactive | inactive | inactive | inactive | inactive | inactive | inactive | inactive | inactive |  |  |
| NNC(N)=O | inactive | inactive | inactive | inactive |  | inactive |  | inactive |  | inactive | inactive | inactive | inactive | inactive | inactive |  | inactive |  | inactive |  |
| CCCCCCC(=O)CCCCCC/C=C/C[C@@H](O)[C@H](O)[C@@](N)(CO)C(=O)O | inactive | inactive | inactive | inactive |  | inactive |  | inactive |  | inactive | inactive | inactive |  | inactive | inactive |  | inactive | inactive |  |  |
| CCC(=O)OC1(c2ccccc2)CCN(C)CC1 | inactive | inactive | inactive | inactive |  | inactive |  | inactive | inactive | inactive | inactive | inactive | inactive | inactive |  | inactive | inactive | inactive | inactive |  |
| CC(C)(C1CCC(O)CC1)C1CCC(O)CC1 (stereo unspecified) | inactive | inactive | inactive | inactive |  | inactive | inactive | inactive |  | inactive |  |  | inactive | inactive | inactive | inactive | inactive | inactive |  |  |
| CCCCCCCCBr | inactive | inactive | inactive | inactive |  | inactive | inactive | inactive | inactive | inactive |  |  | inactive |  | inactive | inactive | inactive | inactive |  | inactive |
| O=c1[nH]c2ccccc2o1 | inactive | inactive | inactive | inactive |  | inactive | inactive | inactive | inactive | inactive | inactive | inactive | inactive | inactive | inactive |  | inactive |  |  |  |
| C[C@]12C=CC(=O)C=C1CC[C@@H]1[C@@H]2CC[C@@]2(C)[C@H]1CC[C@]2(C)O | inactive | inactive | inactive | inactive |  | inactive |  | inactive | inactive | inactive |  |  | inactive | inactive | inactive |  |  | inactive |  |  |
| CCOC(=O)CC(SP(=S)(OC)OC)C(=O)OCC (stereo unspecified) | inactive | inactive and 33.1 µM (active) | inactive | inactive |  | inactive | 6.86 µM (active) | inactive |  |  | inactive | inactive | inactive | inactive |  | inactive | inactive | inactive |  |  |
| CCC1(c2ccccc2)CCC(=O)NC1=O (stereo unspecified) | inactive | inactive | inactive | inactive |  | inactive | inactive | inactive |  | inactive | inactive | inactive | inactive | inactive | inactive | inactive | inactive | inactive |  |  |
| OP(O)c1ccccc1 | inactive | inactive | inactive | inactive |  | inactive | inactive | inactive | inactive | inactive | inactive | inactive | inactive |  | inactive |  |  | inactive | inactive |  |
| CS(=O)(=O)Cl | inactive | inactive | inactive | inactive |  | inactive |  | inactive | inactive | inactive | inactive | inactive | inactive | inactive | inactive |  | inactive | inactive |  |  |
| CCN[C@@H](C)Cc1cccc(C(F)(F)F)c1 | inactive | inactive | inactive | inactive |  | inactive | inactive |  | inactive | inactive | inactive | inactive | inactive | inactive | inactive | inactive |  |  |  | inactive |
| CCOC(=O)NC(C)(C)Cc1ccc(Cl)cc1 | inactive | inactive | inactive | inactive |  | inactive |  | inactive | inactive | inactive | inactive | inactive | inactive |  | inactive | inactive | inactive | inactive | inactive |  |
| CN(C)CCc1c[nH]c2cccc(OP(=O)(O)O)c12 | inactive | inactive | inactive | inactive |  | inactive | inactive | inactive |  | inactive | inactive | inactive | inactive | inactive | inactive | inactive |  |  | inactive | inactive |

Source: PubChem BioAssay (Tox21)
